Experimental findings from PubChem BioAssay AID631 (The Scripps Research Institute Molecular Screening Center, 2007) are described below.

About 810 (0.41%) of roughly 200,000 compounds were called active. The sample holds actives, similar compounds and a random draw of the others, so the mix is not that of the screen. Cut-off read from the data, not from the text of the source: active = activation above about 19%; inactive = the rest.

In this assay the target is Peroxisome proliferator-activated receptor gamma (Homo sapiens) (UniProt P37231). As to the kind of experiment: PPARgamma agonists recruiting SRC-1 coactivator, primary screen, biochemical (AID 631).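 Note: 0% = DMSO and 100% = reference agonist.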 The following applies: PPARgamma-SRC-1 coactivator recruitment biochemical assay; at 8 µM; active compounds read high.
Peroxisome proliferator-activated receptor gamma (Homo sapiens), sequence (P37231 whole entry, looked up): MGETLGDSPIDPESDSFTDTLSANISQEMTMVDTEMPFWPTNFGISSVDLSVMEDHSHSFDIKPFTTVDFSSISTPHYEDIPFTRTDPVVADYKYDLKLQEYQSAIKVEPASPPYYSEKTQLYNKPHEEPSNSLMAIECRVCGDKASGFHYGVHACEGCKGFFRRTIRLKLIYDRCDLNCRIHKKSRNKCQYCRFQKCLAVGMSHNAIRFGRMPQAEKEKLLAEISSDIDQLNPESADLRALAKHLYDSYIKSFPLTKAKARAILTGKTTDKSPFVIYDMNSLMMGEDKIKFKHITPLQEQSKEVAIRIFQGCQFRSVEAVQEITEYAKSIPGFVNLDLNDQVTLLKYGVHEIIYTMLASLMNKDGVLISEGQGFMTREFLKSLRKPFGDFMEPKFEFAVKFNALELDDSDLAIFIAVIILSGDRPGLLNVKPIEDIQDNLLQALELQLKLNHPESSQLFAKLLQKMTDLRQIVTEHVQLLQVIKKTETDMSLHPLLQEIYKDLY
For the compound `CCn1c(CNC(=O)c2ccco2)nnc1SCC(=O)Nc1cccc(F)c1`, the activation is 1.6% (inactive).

In the case of `CCOC(=O)N1CCC(NC(=O)COc2cc(=O)n(C)c3ccccc23)CC1`, the activation was -0.7% (inactive).

`Cc1cnc(C(=O)N2CCCC(C(=O)c3ccc(C(F)(F)F)cc3)C2)cn1` (configuration not stated): the activation is 5.6% (inactive).

For `O=c1cc(O)c(-c2cccc(C(F)(F)F)c2)c(Cl)[nH]1`, the activation is 8% (inactive).

Regarding `CNC(=O)c1[nH]cnc1C(=O)N[C@@H](CC(C)C)C(=O)OC(C)(C)C`, the activation was 5.5% (inactive).

Consider `CN(C)/C(=N\OC(=O)c1ccccc1)c1nonc1N`, for which the activation is 2.5% (inactive).

Consider `CN(CCc1cnn(C)c1)Cc1cn(C)nc1-c1ccccc1F`, for which the activation was -5.8% (inactive).

Turning to `COc1ccc(C2/C(=C(/O)c3ccccc3)C(=O)C(=O)N2c2ncccn2)cc1OC` (configuration not stated), the activation is 8.9% (inactive).

Consider `CC1CN(CCCOc2ccccc2-c2ccccc2)CC(C)O1` (configuration not stated), for which the activation is 6.7% (inactive).

Regarding `COc1ccc(OC)c(C(=O)CSc2nnc(-c3cccs3)o2)c1`, the activation was 11.4% (inactive).

For `Cc1ccc(Nc2ccccc2N)cc1`, the activation was 7.5% (inactive).

Turning to `Cc1cccc(OCc2nnc(SCC(=O)N3CCN(C(=O)c4ccco4)CC3)n2C)c1C`, the activation is 5.6% (inactive).

For `Cc1ccsc1C1C(C#N)=C(N)OC2=C1C(=O)CC(C)(C)C2` (configuration not stated), the activation was 11.2% (inactive).

For the compound `Cc1ccc(C(=O)NCC(=O)O)cc1S(=O)(=O)N1CCCCC1`, the activation is 2.2% (inactive).

As to `Cc1ccc(OCC(=O)OC(C)CN(C)Cc2ccccc2)cc1` (configuration not stated), the activation is 5% (inactive).

Turning to `NC(=O)CSc1oc(-c2cccs2)nc1S(=O)(=O)c1ccccc1`, the activation is 20.3% (active).

As to `Cc1ccc(-c2cc(C(=O)NCc3cn(C)nc3C)c3cc(Br)ccc3n2)cc1`, the activation was 22.7% (active).

For the compound `Cc1cc(C(F)(F)F)n2ncc(-c3ccccc3)c2n1`, the activation is -0.8% (inactive).

For `COc1cccc(C2SCC(=O)N2c2cccc(C)c2)c1OC` (configuration not stated), the activation was 2.3% (inactive).

Regarding `O=C(Nn1cnc2ccccc2c1=O)c1ccccc1`, the activation was 12.8% (inactive).

Regarding `O=C(NCCCN1CCN(c2ccc(F)cc2)CC1)Nc1ccc([N+](=O)[O-])cc1`, the activation was 11.9% (inactive).

On to `COc1ccc2c(Cl)c(-c3nnco3)sc2c1`, for which the activation is 24.2% (active).

Take `COCCN(C(=O)c1ccccc1F)c1c(N)n(Cc2ccccc2)c(=O)[nH]c1=O`: the activation was -2.5% (inactive).

Take `CC(=O)Nc1ccc(OCC(=O)NCc2ccc(C)cc2)cc1`: the activation is -5.7% (inactive).

On to `CCOP(=O)(OCC)C(Nc1ccc([N+](=O)[O-])cc1)c1ccc(Cl)cc1` (configuration not stated), for which the activation is -6.5% (inactive).

Take `Cc1cc(NC(=O)COC(=O)COc2ccc(Cl)cc2C)c([N+](=O)[O-])cc1C`: the activation is -2.9% (inactive).

Regarding `O=C(CSCc1ccc(Cl)cc1)N1CCCCC1`, the activation was 2% (inactive).

`CCc1ccc(-n2c(SCc3cc(=O)n4cc(Br)ccc4n3)nc3[nH]ncc3c2=O)cc1`: the activation was 23.4% (active).

Regarding `Cc1ccc(/C=N/NC(=O)COc2ccccc2-c2ccccc2)cc1`, the activation is 2.1% (inactive).

For the compound `CC(C)CC(CC(C)C)=NNC(=O)c1ccc(CSc2nncn2C)cc1`, the activation is 9.8% (inactive).

For `CC(=O)Nc1ccccc1OC(C)C(=O)N1CCC(C)CC1` (configuration not stated), the activation is 3.2% (inactive).

Consider `O=C(/C=C/Nc1ccccc1OC(F)(F)F)C(F)(F)F`, for which the activation was -4.7% (inactive).

Turning to `Cc1cccc(NC(=O)c2cc([N+](=O)[O-])ccc2N2CCN(C)CC2)c1`, the activation was 10.3% (inactive).

As to `Cc1cc(C)c2c(c1)cc(C)c1nnc(SCC(=O)Nc3cc(C)on3)n12`, the activation was 22.2% (active).

`CC(C)(C)CC(=O)Nc1nnc(SCC(=O)NCc2cccs2)s1`: the activation is 10.6% (inactive).

On to `COc1ccc(/C(O)=C2/C(=O)C(=O)N(c3nc(C)c(C)s3)C2c2ccco2)cc1` (configuration not stated), for which the activation is 22.1% (active).

For the compound `CC/C(=N\NC(=O)c1ccccc1Cl)c1ccc(Br)s1`, the activation is 4.2% (inactive).

Turning to `CCn1c(SCC(=O)Nc2cccc(F)c2)nnc1-c1cc2cc(Br)ccc2o1`, the activation was 24.4% (active).

As to `Cc1nn2cc(-c3ccc(Cl)cc3)cnc2c1Br`, the activation was 9.4% (inactive).

Turning to `CS(=O)(=O)N(CC(=O)NC1CCCC1)Cc1ccc(F)cc1`, the activation was 6.9% (inactive).

Turning to `O=C1CCCN1CCCNC(=S)Nc1ccc(F)c(Cl)c1`, the activation is -5.5% (inactive).

`CCOc1ccc(CCNC(=O)CSc2cc(=O)n(C)c3ccc(Cl)cc23)cc1OCC`: the activation is 12% (inactive).

With `COc1cccc2c1CCC(NC(C)=O)C2=O` (configuration not stated), the activation is 0.5% (inactive).

`CCOC(=O)c1c(N)nn(C(=O)c2ccccc2)c1-c1ccccc1`: the activation is 3% (inactive).

Turning to `COc1ccc(C(=O)C[n+]2ccc(C)cc2)cc1`, the activation was 0.2% (inactive).

Take `O=C(O)c1ccn(COc2ccc(Br)cc2)n1`: the activation was 7.4% (inactive).

On to `CC(C)N(C(=O)Cn1cc(SCC(=O)N2CCCC2)c2ccccc21)C(C)C`, for which the activation was 5.8% (inactive).

For `COc1ccc(Cl)cc1C(=O)NCc1cn(C)nc1C`, the activation was 0.6% (inactive).

`COc1ccc2c(c1)CCc1cn3ncc(C#N)c3nc1-2`: the activation is 2.5% (inactive).

`Cc1cc(NC(=O)CSc2nnc(Nc3ccccc3F)s2)no1`: the activation was -0.2% (inactive).

Consider `Cc1c(Cc2ccccc2)c(=O)oc2cc(OCC(N)=O)ccc12`, for which the activation was -0.5% (inactive).

Regarding `COc1cc(C2C(C(=O)c3ccc(C)o3)=C(O)C(=O)N2CCc2ccccc2)ccc1O` (configuration not stated), the activation is 4.9% (inactive).

For `O=C(Oc1ccccc1)Oc1ccc2c(c1)oc(=O)c1ccccc12`, the activation is 33.7% (active).

Take `C=CCNC(=O)CSc1nc2sc(C)c(C)c2c(=O)[nH]1`: the activation was 1.1% (inactive).

For the compound `O=C(Nc1nnc(Cc2ccc(Cl)cc2)s1)c1cccnc1`, the activation is 0% (inactive).

As to `Cc1ccc(OCC(=O)Nc2ccc(S(=O)(=O)Nc3ccccn3)cc2)cc1`, the activation is 2.2% (inactive).

Turning to `CC(=O)c1sc2nc(SCC(=O)N3CCCCC3)[nH]c(=O)c2c1C`, the activation is 19.1% (active).

On to `O=C(NNc1cc(Cl)ccc1Cl)c1cccnc1Cl`, for which the activation is 5% (inactive).

For `Cc1ccc(NS(=O)(=O)c2cccs2)cc1S(=O)(=O)N1CCCCCC1`, the activation was 27.9% (active).

As for `Cc1cccc(NC(=S)N2CCC(O)CC2)c1C`, the activation is 1.3% (inactive).

Take `Cc1ccc(C(=O)CNc2ccc(F)cc2)cc1`: the activation is -3.3% (inactive).

`O=C1CCC(=O)N1c1ccc(NCCc2ccccc2F)c([N+](=O)[O-])c1`: the activation is 9% (inactive).
